Results published in the supplement of paper PMC6555819.

Legend:
Experiment in all cases: PBM binding z-score (relative to random genomic background probes); higher = stronger binding; sequences stand for … in GC…GCGATTGACAGCGTAGAATGAAGG
[1] = tested on: PPARg:RXRa DBDmut IVT, anti-RXR (DBD mutation: RXRa K156A/R161A, NR concentration 270 nM, RXRa partner concentration 90 nM)
How it was run: (§1)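 Binding z-scores take random background probes as their reference. They come from custom Agilent 4×180K protein-binding microarrays incubated 1 h with ligand-free nuclear receptor dimers, with antibodies against each partner (one per run) detecting binding. Scanned fluorescence was regression-normalized.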

[2] = tested on: PPARg:RXRa IVT, anti-PPARg (NR concentration 270 nM, RXRa partner concentration 90 nM)
How it was run: as §1

[3] = tested on: PPARg DBDmut:RXRa IVT, anti-PPARg (DBD mutation: PPARg1 K132A/R137A, NR concentration 270 nM, RXRa partner concentration 90 nM)
How it was run: as §1

[4] = tested on: PPARg DBDmut IVT, anti-PPARg (DBD mutation: PPARg1 K132A/R137A, NR concentration 270 nM)
How it was run: as §1

[5] = tested on: PPARg homodimer (NR concentration 180 nM)
How it was run: as §1

[6] = tested on: PXR:RXRa (NR concentration 270 nM, RXRa partner concentration 90 nM)
How it was run: as §1

[7] = tested on: PXR homodimer (NR concentration 270 nM)
How it was run: as §1

[8] = tested on: RARa:RXR (NR concentration 270 nM, RXRa partner concentration 90 nM)
How it was run: as §1

[9] = tested on: RARa homodimer (NR concentration 270 nM)
How it was run: as §1

[10] = tested on: RARb:RXRa (NR concentration 270 nM, RXRa partner concentration 90 nM)
How it was run: as §1

[11] = tested on: RARb homodimer (NR concentration 270 nM)
How it was run: as §1

[12] = tested on: RARg:RXRa (NR concentration 270 nM, RXRa partner concentration 90 nM)
How it was run: as §1

[13] = tested on: RARg homodimer (NR concentration 270 nM)
How it was run: as §1

[14] = tested on: RXRa DBDmut IVT, anti-RXR (DBD mutation: RXRa K156A/R161A, NR concentration 90 nM)
How it was run: as §1

[15] = tested on: RXRa homodimer (NR concentration 180 nM)
How it was run: as §1

[16] = tested on: THRa:RXRa (NR concentration 90 nM, RXRa partner concentration 90 nM)
How it was run: as §1

[17] = tested on: THRa homodimer (NR concentration 90 nM)
How it was run: as §1

[18] = tested on: VDR homodimer (NR concentration 270 nM)
How it was run: as §1

Sequence	PBM binding z-score [1]	PBM binding z-score [2]	PBM binding z-score [3]	PBM binding z-score [4]	PBM binding z-score [5]	PBM binding z-score [6]	PBM binding z-score [7]	PBM binding z-score [8]	PBM binding z-score [9]	PBM binding z-score [10]	PBM binding z-score [11]	PBM binding z-score [12]	PBM binding z-score [13]	PBM binding z-score [14]	PBM binding z-score [15]	PBM binding z-score [16]	PBM binding z-score [17]	PBM binding z-score [18]
AGTCAAAGTTCATCCAGGTAACGTAAGATATGCT	0.286	3.48	1.21	1.23	2.63	5.26	8.19	3.69	1.34	4.83	3.81	5.56	5.81	4.61	4.49	3.57	0.915	5.17
ACTATTAGTCGAGACGAGGGCAACCGATAGGTTG	-0.021	0.553	0.32	-0.276	0.0526	0.376	0.101	0.238	-0.112	0.812	0.973	0.43	0.663	0.357	0.46	0.977	0.0699	0.358
TTACCAAGGGGAAGGTCGTTGATCCCTCTGTAGA	-0.147	0.449	-0.647	-0.525	-0.13	0.711	-0.0192	0.899	-0.541	0.811	0.634	0.225	-0.054	-0.444	0.898	0.64	-0.636	0.435
TCTAGCAGCCCAGAGGGTCACTCAAGAGGTACGG	0.523	-0.253	-0.749	-0.961	0.154	1.3	-0.683	2.44	-0.794	1.81	2.38	2.16	1.8	-0.186	2.23	1.63	-0.455	0.294
GGAGACAGGTGAAACGCAGGTAACTCAGGGTGGC	0.957	0.901	-1.26	-0.98	-0.102	-0.298	-0.332	0.137	-0.68	0.904	0.55	1.11	0.252	-0.648	0.638	1.48	0.0199	-0.609
CCGACTGAGGCAGAAAGGTTACCATACCATCCGG	-0.0384	-0.0549	-1.78	-0.731	0.893	0.855	-0.109	1.69	0.393	1.62	2.04	1.26	0.925	-0.0333	1.87	1.06	-0.0968	-0.0311
CGTCCAAGGTCAATGTCAGTGAAAGAGACTCGAA	2.67	3.14	-0.322	-0.37	2.27	3.36	1.18	3.8	0.639	4.85	3.64	5.4	5.96	3.62	4.79	3.57	1.84	2.02
CCTAGCAGGCCAATCTGTGTCACTCAAGGCTTGA	2.87	2.13	-1.03	-1.32	-0.244	-0.438	-0.358	-0.217	-0.52	0.211	0.114	-0.172	0.279	0.249	-0.389	0.791	-0.64	-0.327
CGAACTAGGTCATGGACAGTGAATCTCCGCACGC	8.13	8.2	2.01	1.53	1.69	1.36	-0.279	2.43	0.353	3.61	2.85	3.94	4.35	1.84	3.21	2.94	1.16	0.367
TCGAGTAGGTTACGAATGGGGCATTCAGCTTTCT	3.5	2.62	-0.724	-1.15	-0.342	-0.00987	-0.855	0.446	-0.789	0.855	0.29	0.904	0.405	0.441	0.67	-0.0841	-1.13	-0.811
CATACAGGGTCAGCTAGGCCAGTGTAGGGACGGC	1.02	2.44	0.598	0.349	1.32	1.78	-0.247	3.02	-0.155	3.98	3.34	4.2	4.67	1.57	3.89	3.07	0.856	1.07
ATCTCTAGGAAAAGATAGTTCAGTGAATGCAAAT	-0.409	-0.0598	0.523	0.248	-0.459	0.432	0.918	-0.0188	1.07	0.49	0.679	0.447	0.556	0.143	0.0291	0.206	-0.344	0.566
TGAATGAGGTTATAAGATCACGGAACGTTGCAAA	0.939	2.19	1.02	1.32	0.335	1.43	0.182	2.09	0.409	1.5	0.253	2.04	1.23	0.931	2.7	2.08	0.188	0.468
TCTTGTAGATCAAGCAGGTTAAGGAAGCCTGAGT	1.51	0.345	0.213	-0.0431	-0.0432	0.142	0.105	0.407	-0.315	0.0755	0.203	0.0317	-0.28	0.415	0.299	0.262	-0.359	0.166
GCTGCTAGGTCAGGTTGGTCAGCTAGCGGGTACG	2.9	1.88	-0.638	-1.03	0.481	0.0467	-1.01	0.604	-0.467	3.38	2.7	2.69	3.44	0.414	0.963	1.71	0.421	-0.146
TCTCGGAGGACACGAAGGTAAGAGCTTTCCAGAG	1.18	-0.283	-1.16	-1.1	-1.58	-0.316	-1.01	-0.153	-0.725	1.25	0.164	0.396	1.27	0.371	-0.0884	1.18	0.0809	-0.641
